Experimental data published in PubChem BioAssay AID1259421 (Broad Institute, 2018).
“And” between values parts separate entries of the source, which are not always exact repeats. Equal entries are not always repeated. The campaign covered roughly 6,400 compounds. About 610 (9.5%) were called active. Cut-off read from the data, not from the text of the source: active = activity change below about -70%; inconclusive = no clear call, values can overlap the other calls; inactive = above that. For the sample, actives were picked, then their nearest neighbours and some compounds at random. The source holds several records for some structures; these can differ, active in one and inactive in another. Where a SMILES comes first, the peptide text is derived from it.

assay: Toxoplasma gondii ME49Luc growth in HeLa cells, luciferase, no IFN-y, primary screen (AID 1259421); conditions: T. gondii ME49Luc in HeLa, 72 h, stronger effect = lower value, concentration not given here

SMILES	activity change, negative = inhibition
CO[C@H]1CCC(O[C@H]2CC([C@]3(C)CC[C@]4(C[C@H](O)[C@@H](C)[C@@H]([C@@H](C)/C=C(\C)C(=O)[C@H](C)C[C@H](C)C(=O)O)O4)O3)O[C@]3(O[C@@H](C4O[C@@](O)(CO)[C@H](C)C[C@@H]4C)C[C@@H]3C)[C@@H]2C)O[C@@H]1C (some centres undefined)	-83.8% (active)
O=C(O)CCCOc1ccc(Cl)cc1Cl	9.07% (inactive)
CCc1cccc(CC)c1NC1=NCCN1	5.66% (inactive)
CN1[C@@H]2CC[C@H]1CC(OC1c3ccccc3CCc3ccccc31)C2 (some centres undefined)	15.8% (inactive)
CN1CCC2(c3cccc(O)c3)Cc3nc4ccccc4cc3CC2C1 (centres undefined)	-1.33% (inactive)
CCN1C[C@]2(OC(=O)c3ccccc3NC(C)=O)CCC(OC)[C@]34C1[C@H](CC23)[C@@]1(O)CC(OC)[C@H]2CC4C1(O)[C@H]2OC (some centres undefined)	-6.02% (inactive)
CC(=O)O[C@@H]1C[C@@]2(C)[C@H](c3ccoc3)C[C@H]3O[C@]32[C@]2(C)C(=O)C(=O)C3C(C)(C)C(=O)C=C[C@]3(C)C12 (some centres undefined)	-89.9% (active)
CN1C(=O)CC(=O)N(c2ccccc2)c2cc(Cl)ccc21	7.34% (inactive)
CC(=O)OCC1=C(C(=O)O)N2C(=O)[C@@H](NC(=O)CCCC(N)C(=O)O)C2SC1.[Zn] (some centres undefined)	20.4% (inactive)
CN(C(=O)Cc1ccc(Cl)c(Cl)c1)[C@H](CN1CCCC1)c1ccccc1	8.8% (inactive) and 17.5% (inactive)
CN1C(=O)CN=C(c2ccccc2)c2cc(Cl)ccc21	-6.2% (inactive)
C[C@@H]1CC[C@@]2(OC1)O[C@H]1C[C@H]3[C@@H]4CC=C5C[C@H](O[C@@H]6O[C@@H](CO)[C@@H](O[C@@H]7O[C@@H](C)[C@H](O)[C@@H](O)[C@@H]7O)[C@H](O)[C@H]6O[C@@H]6O[C@@H](C)[C@H](O)[C@@H](O)[C@H]6O)CC[C@]5(C)[C@@H]4CC[C@]3(C)[C@@H]1[C@H]2C	-18.3% (inactive)
C[C@]12CCC3C(CC[C@]4(O)C[C@@H](O)CC[C@]34C=O)[C@@]1(O)CCC2C1=CC(=O)OC1 (some centres undefined)	-72.5% (active) and -88.8% (active)
CCCCCCCCCOc1ccc2[nH]cc(CCN)c2c1	7.94% (inactive)
C[C@@H]1O[C@@H](O[C@H]2CC[C@]3(C=O)C4CC[C@]5(C)[C@@H](C6=CC(=O)OC6)CC[C@]5(O)C4CC[C@]3(O)C2)[C@H](O)[C@H](O)[C@H]1O (some centres undefined)	-76.4% (active)
Fc1cc(F)c2c(c1)[C@H]1C=CC[C@H]1C(c1cccnc1)N2 (some centres undefined)	-75.5% (active)
COC(=O)N1CCN(C(=O)Cc2ccc(Cl)c(Cl)c2)C(CN2CCCC2)C1 (centres undefined)	6.7% (inactive)
CN1[C@@H]2CC[C@H]1CC(OC(=O)N1Cc3ccccc3NC1=O)C2 (some centres undefined)	15% (inactive) and 8.45% (inactive)
C=CCN1CCC23c4c5ccc(O)c4OC2C(=O)CCC3(O)C1C5 (centres undefined)	-2.6% (inactive)
CC(C)(O)C(=O)Nc1ccc([N+](=O)[O-])c(C(F)(F)F)c1	5.88% (inactive)
CCOC(=O)c1ncn2c1C1CCCN1C(=O)c1cc(OC)ccc1-2 (centres undefined)	4.31% (inactive)
CN(C)c1ccc(/C=C2\CCCN=C2c2cccnc2)cc1	-1.7% (inactive) and -12.2% (inactive)
O=C(O)C(=O)CBr	-21.8% (inactive)
O=C(O)COc1ccc(Cl)cc1Cl	5.11% (inactive)
c1ccc(CC(c2ccccc2)N2CCCCC2)cc1 (centres undefined)	9.17% (inactive) and 15.7% (inactive)

SMILES	activity change, negative = inhibition
CN1CC2CCCC(C1)C2OC(=O)C(O)(c1ccccc1)C1CCCC1 (centres undefined)	36% (inactive)
O=C(N[C@H]1CN2CCC1CC2)c1ccc(Cl)cc1	10.2% (inactive) and 9.22% (inactive)
COc1cc2cc(c1Cl)N(C)C(=O)C[C@H](OC(=O)C(C)C)[C@]1(C)O[C@H]1[C@H](C)[C@@H]1C[C@@](O)(NC(=O)O1)[C@H](OC)/C=C/C=C(/C)C2	-83.8% (active)
O=C(O)c1ccccn1.O=C(O)c1ccccn1.O=C(O)c1ccccn1.[Cr]	10.5% (inactive)
Oc1cc(Cl)ccc1Oc1ccc(Cl)cc1Cl	-80.6% (active) and -88.3% (active)
C/C(=C\c1csc(C)n1)[C@H]1C[C@@H]2O[C@]2(C)CCC[C@H](C)[C@H](O)[C@@H](C)C(=O)C(C)(C)[C@H](O)CC(=O)O1	-73.6% (active)
COc1ccc2c(c1OC)CN1CCc3cc4c(cc3C1C2)OCO4 (centres undefined)	15.2% (inactive)
CC(C)(C)[C@]1(O)C[C@@H]2OC(=O)C[C@@]23C(=O)O[C@@H]2OC(=O)[C@H](O)C213 (some centres undefined)	7.37% (inactive)
C[C@]12CCC(=O)C(=O)C1CC[C@@H]1[C@@H]2CC[C@]2(C)C(=O)CC[C@@H]12 (some centres undefined)	1.31% (inactive)
CC1OC(OC2CC(O)C3(CO)C4C(O)CC5(C)C(C6=CC(=O)OC6)CCC5(O)C4CCC3(O)C2)C(O)C(O)C1O (centres undefined)	-83.7% (active)
C=CC[C@@]1(O)CC[C@H]2[C@@H]3CCC4=CC(=O)CCC4=C3C=C[C@@]21C	9.86% (inactive)
CN1C2C[C@H](OC(=O)[C@H](CO)c3ccccc3)C[C@@H]1[C@@H](O)C2	6.31% (inactive)
NCCc1cccc(O)c1	-9.36% (inactive)
CN(C)CCNc1nc2cc(O)ccc2c2c1C(=O)c1ccccc1-2	-85.6% (active)
CCCCC/C=C\C/C=C\C/C=C\C/C=C\CCCC(=O)Nc1ccc(O)cc1	-78.5% (active)
NC[C@H](CC(=O)O)c1ccc(Cl)cc1	3.97% (inactive)
CCCCCCCCCCCCCC(=O)O[C@@H]1[C@@H](C)[C@@]2(O)[C@@H](C=C(CO)C[C@]3(O)C(=O)C(C)=C[C@@H]23)[C@@H]2C(C)(C)[C@]12OC(C)=O	-85.6% (active) and -84.7% (active)
C[C@]12CC[C@H](O)C[C@H]1CC[C@@H]1[C@@H]2C[C@@H](O)[C@]2(C)[C@@H](C3=CC(=O)OC3)CC[C@]12O	-93.5% (active)
COC[C@H]1OC(=O)c2coc3c2[C@@]1(C)C1=C(C3=O)C2CCC(=O)[C@@]2(C)C[C@H]1OC(C)=O (some centres undefined)	-5.28% (inactive)
C[C@]12CC[C@@H](O)C[C@@H]1CC[C@@H]1[C@@H]2CC[C@]2(C)C(=O)CC[C@@H]12	9.11% (inactive)
CC1(C)C2CC(=O)[C@]3(C)C(CC[C@@]4(C)[C@H](c5ccoc5)OC(=O)[C@H]5O[C@]543)[C@@]2(C)C(=O)C[C@H]1O (some centres undefined)	-1.25% (inactive)
C=C(C)C1Cc2c(ccc3c(=O)c4c(oc23)COc2cc(OC)c(OC)cc2-4)O1 (centres undefined)	-1.04% (inactive)
c1ccc(C2CNCc3ccccc32)cc1 (centres undefined)	5.48% (inactive)
CCC(=O)O[C@H]1CCC2C3CCC4=CC(=O)CC[C@]4(C)C3CC[C@@]21C (some centres undefined)	-76.8% (active) and -88.9% (active)
C=CCN1CC[C@]23c4c5ccc(O)c4OC2C(=O)CC[C@@]3(O)[C@H]1C5 (some centres undefined)	4.78% (inactive)

SMILES	activity change, negative = inhibition
Clc1ccc(C2=CCCC3CCC2N3)cn1 (centres undefined)	12.4% (inactive) and -82.3% (active)
CC(C)C1(NC(=O)C2CC3c4cccc5[nH]cc(c45)CC3N(C)C2)OC2(O)C3CCCN3C(=O)C(Cc3ccccc3)N2C1=O (centres undefined)	-21.5% (inactive)
CCNC(=O)C1OC(n2cnc3c(N)ncnc32)C(O)C1O (centres undefined)	1.34% (inactive)
COC1(C[S@@](=O)c2ccccc2)CCN(CCc2c[nH]c3ccc(F)cc23)CC1	22.1% (inactive)
Cc1o[nH]c(=O)c1CC(N)C(=O)O (centres undefined)	3.8% (inactive)
C[Se]C[C@H](N)C(=O)O	10.4% (inactive)
C[C@]12CC[C@H]3[C@@H](CC[C@@]45O[C@@H]4C(=O)C(C#N)C[C@]35C)[C@@H]1CC[C@@H]2O (some centres undefined)	6.81% (inactive)
C[C@]12CCC3c4ccc(OC(=O)N(CCCl)CCCl)cc4CCC3C1CC[C@@H]2O (some centres undefined)	-52.4% (inactive)
CN1C(=O)CCS(=O)(=O)C1c1ccc(Cl)cc1 (centres undefined)	18% (inactive) and -3.16% (inactive)
CSCCC(NC(=O)C(Cc1ccccc1)NC(=O)CNC(=O)CNC(=O)C(N)Cc1ccc(O)cc1)C(=O)O (centres undefined)	10.2% (inactive)
C[C@H]1OC(O[C@H]2[C@@H](O)CC(O[C@H]3[C@@H](O)C[C@H](O[C@H]4CC[C@]5(C)C6CC[C@]7(C)[C@@H](C8=CC(=O)OC8)[C@@H](O)C[C@]7(O)[C@@H]6CC[C@@H]5C4)O[C@@H]3C)O[C@@H]2C)C[C@H](O)C1O (some centres undefined)	-71.3% (active)
Oc1ccc2c3c1OC1c4oc5ccccc5c4CC4(O)C(C2)N(CC2CC2)CCC314 (centres undefined)	-19.3% (inactive)
CC(C)=CCCC1(C)C=Cc2c(O)c3c(c(CC=C(C)C)c2O1)OC12C(=CC4CC1C(C)(C)OC2(CC=C(C)C(=O)O)C4=O)C3=O (centres undefined)	-77.9% (active)
CN=C(NS(=O)(=O)c1ccc(Cl)cc1)N1C[C@H](c2ccccc2)C(c2ccc(Cl)cc2)=N1	38.2% (inactive)
N[C@@H](Cc1ccc(O)cc1)C(=O)NCC(=O)NCC(=O)O (H-Tyr-Gly-Gly-OH)	-5.06% (inactive)
O=C1/C(=C/c2ccccc2)C[C@@]2(O)C3Cc4ccc(O)c5c4[C@@]2(CCN3CC2CC2)[C@H]1O5	1.86% (inactive)
CC(N)Cc1c[nH]c2ccc(OCc3cccs3)cc12 (centres undefined)	1.64% (inactive) and -1.85% (inactive)
Cc1nnc2ccc(-c3cccc(C(F)(F)F)c3)nn12	-56.7% (inactive) and -76.7% (active)
O=c1oc2ccccc2c(O)c1Cc1c(O)c2ccccc2oc1=O	-3.14% (inactive) and 12.5% (inactive)
Cc1o[nH]c(=O)c1C[C@H](N)C(=O)O	13.1% (inactive)
C[C@]12CCC3[C@@H](CC[C@@H]4C[C@H](O)CC[C@]34C)[C@@H]1CCC2=O (some centres undefined)	8.25% (inactive)
CC(C)[C@]1(O)[C@@H](OC(=O)c2ccc[nH]2)[C@@]2(O)[C@@]3(C)C[C@]4(O)O[C@@]5([C@H](O)[C@@H](C)CC[C@]35O)[C@@]2(O)C41C	7.71% (inactive)
C[N+]1(C)CCc2cc3c(cc2C1[C@@H]1OC(=O)c2c1ccc1c2OCO1)OCO3 (some centres undefined)	-1.51% (inactive) and 8.52% (inactive)
CC(N)Cn1ccc2cc(F)c(Cl)cc21 (centres undefined)	4.63% (inactive)
